Molecules are shown by their SMILES. Unmarked numbers belong to inactive results. Results filed as inconclusive are left out. Calls of active or inactive are those of the source. Unless noted, calls come from the whole dose curve; as a rule, active = well fitted curve in the direction sought with a large enough effect in the repeat runs; inconclusive = weak or mixed curves; inactive = no such curve, though single readings can be large; an effect the other way counts as inactive or inconclusive.

Test [1] deals with Progesterone receptor (Homo sapiens) (UniProt P06401). Put plainly: qHTS assay to identify small molecule antagonists of the progesterone receptor (PR) signaling pathway (AID 1346795; active = well fitted inhibition curve with a large enough effect in the signal ratio in the repeat runs, not every such curve was filed as active; the % refers to the signal ratio; note: potency is the fitted concentration of half-maximal effect). Summed up:
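Stimulus R5020 at 1 nM final; cells HEK293T PR-UAS-bla; medium with 2% charcoal-stripped FBS; compound exposure 16 hr at 37C, 5% CO2; detection by FRET beta-lactamase substrate, 2 hr, room temperature.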
Background: In qHTS, concentration-response curves come from the screen itself.

A short description of test [2]: qHTS assay to identify small molecule agonists of the progesterone receptor (PR) signaling pathway - cell viability counter screen (AID 1346799; calls by dose curve; note: nearly all actives have a fitted effect of over 45% in size). Summed up: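 Multiplexed viability read: CellTiter-Glo luminescence, 30 min RT, following LiveBLAzer FRET measurement on PR-UAS-bla HEK293T cells exposed to compounds 16 hr.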
The nature of test [3]: qHTS assay to identify small molecule antagonists of the TGF-beta/Smad signaling pathway - cell viability counter screen (AID 1346824). Note: nearly all actives have a fitted effect of over 50% in size. In a few lines: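 SBE-bla HEK 293T cells, incubated overnight, then compound plus 0.25 ng/mL TGF-beta1 (stock added) for 5 hr at 37 C. Viability was read in the same wells by CellTiter-Glo luminescence after 30 min at room temperature.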
Test [4] is described as follows: qHTS assay to identify small molecule agonists of the TGF-beta/Smad signaling pathway - cell viability counter screen (AID 1346829). Note: top concentration of the series differs between compounds; nearly all actives have a fitted effect of over 45% in size. In a few lines: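 Tox21 qHTS format: SBE-bla HEK 293T cells treated with DMSO-dissolved compounds for 5 hr; CellTiter-Glo luminescence after 30 min at room temperature.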
A short description of test [5]: qHTS assay to identify small molecule agonists of the TGF-beta/Smad signaling pathway (AID 1346859; active = well fitted activation curve with a large enough effect in the signal ratio in the repeat runs, not every such curve was filed as active; the % refers to the signal ratio; note: potency is the fitted concentration of half-maximal effect; for activation: series mostly up to about 77 µM). Summed up:
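Screening used HEK 293T SBE-bla cells at 4,000/well. Test agents: 5 hr, 37 C. Detection: FRET substrate, 2 hr RT, then excitation 405 nm with emissions at 460 and 530 nm.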

Test [6] can be described thus: Human pregnane X receptor (PXR) small molecule agonists, qHTS cell viability counter screen (AID 1346977). Note: nearly all actives have a fitted effect of over 50% in size. Note: potency is the fitted concentration of half-maximal effect. Summed up:
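In each well, the PXR reporter HepG2 line was checked for viability: CellTiter-Fluor reagent added 23hr post-dosing, fluorescence read after 1hr incubation at 37C.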

Test [7] is described as follows: Caspase-3/7 induction in HepG2 cells by small molecules, qHTS assay (AID 1346978). Note: nearly all actives have a fitted effect of over 15% in size. In a few lines:
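Wild-type HepG2 cells, 2,000/well, settled 5 hr at 37 C and 5% CO2, then compound-treated for 17 hr; caspase-3/7 activity read by luminescent Caspase-Glo 3/7 after 30 min at room temperature.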

The nature of test [8]: qHTS assay to identify small molecule antagonists of the progesterone receptor (PR) signaling pathway - cell viability counter screen (AID 1346798). For activity change, negative = cytotoxicity: series mostly up to about 92 µM. Note: nearly all actives have a fitted effect of over 50% in size. Note: potency is the fitted concentration of half-maximal effect. In a few lines: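 In the same plates used for the beta-lactamase readout, cell viability of compound- and R5020-treated PR-UAS-bla HEK293T cells (16 hr, 37C) was assessed by CellTiter-Glo luminescence.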
Test [9] concerns the target Thyrotropin-releasing hormone receptor (Homo sapiens) (UniProt P34981). Put plainly: qHTS assay to identify small molecule agonists of the thyrotropin-releasing hormone receptor (TRHR) signaling pathway (AID 1346891; calls by dose curve; note: series mostly up to about 58 µM). In a few lines: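 Readout was intracellular calcium fluorescence in TRHR-Hek293 cells. Cells were incubated 18 h, dye-loaded 2 h at 37 °C, and treated with compound in agonist mode.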

Test [10] shares this target. The experiment in a line: qHTS assay to identify small molecule antagonists of the thyrotropin-releasing hormone receptor (TRHR) signaling pathway (AID 1346877; active = well fitted inhibition curve with a large enough effect in the repeat runs, not every such curve was filed as active; note: series mostly up to about 51 µM). In a few lines:
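Kinetic fluorescence (3 min, 1 s resolution) following stimulation with TRH at 1 nM final; HEK293 cells bearing human TRHR; 5 min compound preincubation at RT; concentration-response over 15 points, triplicates.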
% is set by controls: 0 for no effect and ±100 for the full control effect.

Sequence of Thyrotropin-releasing hormone receptor (Homo sapiens) (P34981 whole entry, looked up): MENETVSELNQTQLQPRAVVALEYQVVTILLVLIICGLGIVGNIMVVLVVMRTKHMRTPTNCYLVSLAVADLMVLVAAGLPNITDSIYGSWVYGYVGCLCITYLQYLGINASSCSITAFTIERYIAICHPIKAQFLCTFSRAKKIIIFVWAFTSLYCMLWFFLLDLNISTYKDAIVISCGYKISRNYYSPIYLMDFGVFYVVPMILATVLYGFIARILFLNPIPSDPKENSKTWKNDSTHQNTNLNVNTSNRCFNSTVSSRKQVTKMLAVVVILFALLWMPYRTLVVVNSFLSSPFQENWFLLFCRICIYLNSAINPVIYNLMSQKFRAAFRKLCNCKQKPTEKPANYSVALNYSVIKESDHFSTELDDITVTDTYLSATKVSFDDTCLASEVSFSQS
Sequence of Progesterone receptor (Homo sapiens) (P06401 whole entry, looked up): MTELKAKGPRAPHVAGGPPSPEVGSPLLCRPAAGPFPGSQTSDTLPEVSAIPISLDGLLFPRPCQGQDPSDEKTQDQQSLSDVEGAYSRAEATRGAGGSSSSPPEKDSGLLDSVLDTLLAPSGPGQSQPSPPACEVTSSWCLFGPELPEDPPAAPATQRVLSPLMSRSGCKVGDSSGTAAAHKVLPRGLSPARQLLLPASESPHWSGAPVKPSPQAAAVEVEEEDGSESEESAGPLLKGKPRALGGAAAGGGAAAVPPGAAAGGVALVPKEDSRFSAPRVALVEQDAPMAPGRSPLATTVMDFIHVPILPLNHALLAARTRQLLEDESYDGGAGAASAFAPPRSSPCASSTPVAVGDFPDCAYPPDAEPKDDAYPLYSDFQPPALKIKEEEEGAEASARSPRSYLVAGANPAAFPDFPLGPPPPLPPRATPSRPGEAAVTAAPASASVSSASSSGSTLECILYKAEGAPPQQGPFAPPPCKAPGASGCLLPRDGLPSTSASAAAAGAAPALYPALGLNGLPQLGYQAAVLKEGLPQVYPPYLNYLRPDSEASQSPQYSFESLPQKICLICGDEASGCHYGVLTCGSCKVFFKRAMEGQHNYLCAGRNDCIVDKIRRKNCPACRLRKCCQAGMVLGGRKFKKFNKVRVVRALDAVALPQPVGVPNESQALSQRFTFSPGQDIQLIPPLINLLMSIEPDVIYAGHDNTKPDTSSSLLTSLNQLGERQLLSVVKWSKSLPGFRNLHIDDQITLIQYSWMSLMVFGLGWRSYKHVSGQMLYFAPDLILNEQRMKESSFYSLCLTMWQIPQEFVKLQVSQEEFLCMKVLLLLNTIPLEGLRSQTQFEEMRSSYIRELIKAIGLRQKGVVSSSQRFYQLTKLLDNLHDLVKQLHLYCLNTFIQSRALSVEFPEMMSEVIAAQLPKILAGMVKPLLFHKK

Regarding `CCCCCCCCCCCCCCCC`, the Potency entry in test [1], in test [2], in test [3], in test [4], in test [5] and in [6] was “inactive” each time. The Potency entry in test [7] was “inactive”.
For `CCOC(=O)N1CCC(=C2c3ccc(Cl)cc3CCc3cccnc32)CC1`, the Potency in test [1] was 13.7 µM (active); in test [8] it was 61.1 µM (active). In addition, the Potency entry in test [3], in test [4], in [9] and in test [7] was “inactive” each time.
With `CC(=O)Oc1ccc(C2(c3ccc(OC(C)=O)cc3)Oc3ccccc3NC2=O)cc1`, the Potency in test [1] is 21.1 µM (active). The Potency result in [3], in test [4], in test [5], in test [10], in test [9] and in test [6] was “inactive” in each case. Besides, the Potency entry in [7] was “inactive”.
With `CCCCCCC(C)Nc1ccc(Nc2ccccc2)cc1` (configuration not stated), the Potency in [1] was 48.6 µM (active). Further, the Potency entry in test [3], in test [4], in test [5], in test [10], in test [9] and in test [7] was “inactive” in each case.
Regarding `Oc1c(Br)cc(Br)c2cccnc12`, in test [1], the Potency is 2.66 µM (active). Further, the Potency result in [2], in test [3], in [4], in [5] and in [7] was “inactive” in each case.
For the compound `C#CC(O)CCC` (configuration not stated), the Potency entry in test [1], in test [8], in test [3], in [4], in test [10] and in [9] was “inactive” in each case. Further, the Potency entry in test [7] was “inactive”.
Consider `O=C[C@H](O)[C@H](O)[C@H](O)CO`, for which the Potency result in test [1], in test [2], in test [3], in [4], in [5] and in test [10] was “inactive” each time. For the same compound, the Potency entry in test [9], in test [6] and in test [7] was “inactive” each time.
In the case of `O=C(Oc1ccccc1)c1cccc(C(=O)Oc2ccccc2)c1`, the Potency in [1] is 25.7 µM (active); in [8] it was 64.4 µM (active). In addition, the Potency entry in test [4], in [10], in test [9] and in [7] was “inactive” each time.
As for `NC(=O)c1nc(-c2cccc(-c3cc(F)ccc3OCC(F)(F)C(F)(F)F)c2)n[nH]1`, the Potency was 34.4 µM (active) in [1] and 54.5 µM (active) in [6]. The Potency result in test [3], in test [4], in [5], in [10], in test [9] and in [7] was “inactive” throughout.
`COc1ccc(C#N)cc1`: the Potency entry in test [1], in test [2], in test [3], in test [4], in test [5] and in [10] was “inactive” in each case. Also, the Potency result in test [9], in test [6] and in test [7] was “inactive” throughout.
Regarding `O=C1Nc2ccc(Cl)cc2[C@@](C#CC2CC2)(C(F)(F)F)O1`, the Potency in test [1] is 7.5 µM (active). Moreover, the Potency entry in test [2], in test [4], in [5], in test [10] and in [9] was “inactive” throughout.
For the compound `S=C(SSSSSSC(=S)N1CCCCC1)N1CCCCC1`, the Potency in test [1] is 13.4 µM (active). Also, the viability change, negative = cytotoxic in test [3] is 17.4% [at 15.8 µM]. Also, the activity change, negative = cytotoxicity in test [4] was -0.13% [at 15.8 µM]; in test [6], 0.702% [at 19 µM]. The activation is 10.4% [at 15.8 µM] in test [5] and 4.08% [at 11.8 µM] in [9]. The activity, negative = inhibition in test [10] was -6.79% [at 10.5 µM]. The caspase activation in [7] was 0.0321% [at 19 µM].
`c1ccc(Nc2cccc3ccccc23)cc1`: the Potency in test [1] was 13.9 µM (active). The Potency entry in [8], in test [4], in test [5], in [10], in test [9] and in test [7] was “inactive” throughout.
As for `CCc1cccc(CC)c1N(COC)C(=O)CS(=O)(=O)O`, the Potency entry in [1], in test [8], in test [4], in test [5], in test [10] and in test [9] was “inactive” throughout. For the same compound, the Potency result in test [7] was “inactive”.
Consider `O=C1NCN(c2ccccc2)C12CCN(CCCC(c1ccc(F)cc1)c1ccc(F)cc1)CC2`, for which the Potency in test [1] was 26.6 µM (active); in test [6], 29.8 µM (active). Also, the Potency entry in [2], in [10] and in test [9] was “inactive” throughout.
In the case of `CC(O)C#CC(C)O` (configuration not stated), the Potency result in test [1], in test [8], in test [4], in test [5], in test [9] and in test [7] was “inactive” each time.
Turning to `COc1ccc2sc(C(=O)Nc3nnn[nH]3)c(OC(C)C)c2c1`, the Potency in [1] was 54.3 µM (active). The Potency entry in [8], in test [3], in test [4] and in test [7] was “inactive” in each case.
Take `CSc1c(Cl)c(Cl)c(Cl)c(Cl)c1Cl`: the Potency entry in test [1], in test [8], in [4], in [5], in [10] and in test [9] was “inactive” throughout. Also, the Potency entry in test [6] and in test [7] was “inactive” each time.
In the case of `CCCCCCCCCC(=O)N(C)C`, the Potency entry in test [1], in [2], in test [3], in [4], in test [5] and in test [9] was “inactive” throughout. The Potency entry in test [6] and in test [7] was “inactive” in each case.
On to `CC(C)(C)c1n[nH]c(=O)n(N)c1=O`, for which the Potency result in test [1], in [8], in test [3], in test [4], in [10] and in [9] was “inactive” throughout. In test [7], the Potency result was “inactive”.
For `C=C(C)C(=O)OCCC[Si](Cl)(Cl)Cl`, the Potency entry in [1], in test [8], in test [3], in [4] and in test [7] was “inactive” each time.
For the compound `COC(=O)C1=C(C)NC(C)=C(C(=O)OCCCN2CCC(c3ccccc3)(c3ccccc3)CC2)C1c1cccc([N+](=O)[O-])c1` (configuration not stated), the figures for the Potency in test [1], in test [8] and in test [6] were 18.8 µM (active), 18.8 µM (active) and 26.6 µM (active), respectively. Besides, the Potency entry in [3], in [5], in test [10] and in [9] was “inactive” throughout.
Regarding `Cc1ccc(-n2[nH]c(C)c(N=Nc3cccc(-c4cccc(C(=O)O)c4)c3O)c2=O)cc1C`, in test [1], the Potency is 18.8 µM (active). In addition, the Potency entry in test [3], in test [4], in [5], in test [10], in test [9] and in [7] was “inactive” each time.
`CCOC(=O)C1=C(C)NC(C)=C(C(=O)OCC)C1c1ccccc1/C=C/C(=O)OC(C)(C)C`: the Potency in test [1] is 26.6 µM (active); in [5], 23.9 µM (active). Further, the Potency result in [3], in [4], in [10] and in test [9] was “inactive” each time.
For `CC(C)(C)c1cc(/C=C2\SC(=N)NC2=O)cc(C(C)(C)C)c1O`, the Potency is 61.1 µM (active) in [1] and 48.6 µM (active) in test [6]. Moreover, the Potency result in test [3], in test [4], in test [5], in [9] and in [7] was “inactive” each time.
Consider `CCO[Si](CCCSSSSCCC[Si](OCC)(OCC)OCC)(OCC)OCC`, for which the Potency entry in [1], in [8], in [3], in [4], in test [9] and in test [6] was “inactive” throughout. In addition, the Potency entry in [7] was “inactive”.
`NCCCCCCNCCCCCCN`: the Potency entry in test [1], in test [8], in test [3], in test [4], in test [9] and in [6] was “inactive” throughout. Moreover, the Potency result in test [7] was “inactive”.
`CC(NCCC(c1ccccc1)c1ccccc1)c1ccccc1` (configuration not stated): the figures for the Potency in test [1], in [8] and in test [6] were 29.8 µM (active), 21.1 µM (active) and 26.6 µM (active), respectively. In addition, the Potency result in test [5], in [10] and in test [9] was “inactive” each time.
